This passage reports outcome and AC50 results from PubChem BioAssay (EPA / NIEHS).

What all share (conditions): mRNA level, 48 h; actives raise or lower the signal
Read-out in experiment [1]: Glutathione S-Transferase (GSTA2), GSTA2 (gene 2939)
The experiment is described as follows: LTEA_HepaRG_GSTA2: Life Technologies and Expression Analysis (LTEA) Assay for Glutathione S-Transferase (GSTA2) using HepaRG (AID 2283497). In outline:
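Human HepaRG cells, plated 48 h, then exposed in serum-free induction medium for 48 h to eight half-log concentrations up to 100 uM in 0.5% DMSO, duplicate. GSTA2 mRNA by qRT-PCR, normalized to ACTB/GAPDH/POLR2A; bidirectional fit versus DMSO.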

Read-out in experiment [2]: Glutamate-cysteine ligase catalytic (GCLC), GCLC (gene 2729)
The experiment is described as follows: LTEA_HepaRG_GCLC: Life Technologies and Expression Analysis (LTEA) Assay for Glutamate-cysteine ligase catalytic (GCLC) using HepaRG (AID 2283498). In outline: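 Differentiated human HepaRG cells, plated 48 h then switched to serum-free induction medium, were exposed in duplicate for 48 h to 8 half-log concentrations topping at 100 uM in 0.5% DMSO. GCLC mRNA was quantified by qRT-PCR against ACTB, GAPDH and POLR2A.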

Read-out in experiment [3]: growth arrest and DNA damage 45 (GADD45G), GADD45G (gene 10912)
The experiment is described as follows: LTEA_HepaRG_GADD45G: Life Technologies and Expression Analysis (LTEA) Assay for growth arrest and DNA damage 45 (GADD45G) using HepaRG (AID 2283499). In outline: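 Differentiated human HepaRG cells, 48 h post-plating, exposed 48 h in serum-free induction medium to 8 half-log concentrations (top 100 uM, 0.5% DMSO) in duplicate. GADD45G mRNA measured by Fluidigm TaqMan qRT-PCR, normalized to ACTB, GAPDH, POLR2A; bidirectional fit versus DMSO.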

Read-out in experiment [4]: Glutathione S-transferase M3 (GSTM3), GSTM3 (gene 2947)
The experiment can be described thus: LTEA_HepaRG_GSTM3: Life Technologies and Expression Analysis (LTEA) Assay for Glutathione S-transferase M3 (GSTM3) using HepaRG (AID 2283501). In outline:
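Differentiated human HepaRG cells were exposed in duplicate for 48 h in serum-free induction medium, 8 points from 100 uM top in half-log steps, 0.5% DMSO. GSTM3 mRNA was measured by TaqMan qRT-PCR, normalized to ACTB, GAPDH and POLR2A; bidirectional fit versus DMSO.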

Read-out in experiment [5]: Heat shock 70 kDa protein 1 (HSPA1A), gene 3303
The experiment can be described thus: LTEA_HepaRG_HSPA1A: Life Technologies and Expression Analysis (LTEA) Assay for Heat shock 70 kDa protein 1 (HSPA1A) using HepaRG (AID 2283502). In outline: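 Human HepaRG cells in serum-free induction medium were exposed in duplicate for 48 h to 8 half-log concentrations, highest 100 uM, in 0.5% DMSO. HSPA1A mRNA read by TaqMan qRT-PCR, normalized to ACTB, GAPDH, POLR2A, fitted bidirectionally against DMSO.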

Read-out in experiment [6]: Hypoxia-inducible factor 1-alpha (Homo sapiens) (UniProt Q16665)
The experiment can be described thus: LTEA_HepaRG_HIF1A: Life Technologies and Expression Analysis (LTEA) Assay for Hypoxia-inducible factor 1 (HIF1A) Trancription factor using HepaRG (AID 2283503). In outline: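 Differentiated HepaRG cells in serum-free induction medium exposed 48 h, in duplicate, to 8-point half-log series from 100 uM in 0.5% DMSO. HIF1A mRNA measured by TaqMan qRT-PCR, normalized to ACTB/GAPDH/POLR2A, fitted bidirectionally versus DMSO.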

Read-out in experiment [7]: 3-Hydroxy-3-Methylglutaryl-CoA Synthase 2 (HMGCS2), HMGCS2 (gene 3158)
The experiment can be described thus: LTEA_HepaRG_HMGCS2: Life Technologies and Expression Analysis (LTEA) Assay for 3-Hydroxy-3-Methylglutaryl-CoA Synthase 2 (HMGCS2) using HepaRG (AID 2283504). In outline: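 Human HepaRG cells in serum-free induction medium were exposed in duplicate for 48 h to 8-point half-log series from 100 uM top in 0.5% DMSO. HMGCS2 mRNA measured by TaqMan qRT-PCR, normalised to ACTB, GAPDH, POLR2A; bidirectional fit versus DMSO.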

Read-out in the next experiment: HGF (gene 3082)
The experiment is described as follows: LTEA_HepaRG_HGF: Life Technologies and Expression Analysis (LTEA) Assay for Hepatocyte Growth Facto (HGF) using HepaRG (AID 2283505). In outline: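 Differentiated HepaRG cells in serum-free induction medium exposed 48 h in duplicate, 8 half-log concentrations from 100 uM in 0.5% DMSO. HGF mRNA by qRT-PCR, normalised to ACTB, GAPDH, POLR2A; bidirectional fitting.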

Read-out in experiment [8]: Insulin Like Growth Factor 1 (IGF1), IGF1 (gene 3479)
The experiment can be described thus: LTEA_HepaRG_IGF1: Life Technologies and Expression Analysis (LTEA) Assay for Insulin Like Growth Factor 1 (IGF1) using HepaRG (AID 2283506). In outline: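 Differentiated HepaRG cells in serum-free induction medium, exposed 48 h in duplicate to 8 half-log concentrations up to 100 uM in 0.5% DMSO. IGF1 mRNA by Fluidigm qRT-PCR, normalised to ACTB, GAPDH and POLR2A.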

Read-out in experiment [9]: Intercellular Adhesion Molecule 1 (ICAM1), ICAM1 (gene 3383)
The experiment is described as follows: LTEA_HepaRG_ICAM1: Life Technologies and Expression Analysis (LTEA) Assay for Intercellular Adhesion Molecule 1 (ICAM1) using HepaRG (AID 2283507). In outline:
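Differentiated human HepaRG cells in serum-free induction medium exposed 48 h in duplicate to 8 half-log concentrations (top 100 uM, 0.5% DMSO). ICAM1 mRNA quantified by TaqMan qRT-PCR, normalized to ACTB, GAPDH and POLR2A; bidirectional fitting versus DMSO.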

Read-out in experiment [10]: Insulin-like growth factor-binding protein 1 (IGFBP1), IGFBP1 (gene 3484)
The experiment can be described thus: LTEA_HepaRG_IGFBP1: Life Technologies and Expression Analysis (LTEA) Assay for Insulin-like growth factor-binding protein 1 (IGFBP1) using HepaRG (AID 2283508). In outline:
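HepaRG cells, plated 48 h then switched to serum-free induction medium, exposed in duplicate for 48 h to 8-point half-log series from 100 uM in 0.5% DMSO. mRNA measured by qRT-PCR, normalized to ACTB/GAPDH/POLR2A; bidirectional fit versus DMSO.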

Read-out in experiment [11]: Interleukin 6 (IL6), IL6 (gene 3569)
The experiment can be described thus: LTEA_HepaRG_IL6: Life Technologies and Expression Analysis (LTEA) Assay for Interleukin 6 (IL6) using HepaRG (AID 2283509). In outline: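 Differentiated human HepaRG cells, plated 48 h then switched to serum-free induction medium, were exposed in duplicate for 48 h to eight half-log concentrations up to 100 uM in 0.5% DMSO. IL6 mRNA measured by qRT-PCR, normalized to ACTB/GAPDH/POLR2A.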

Read-out in experiment [12]: Interleukin 6 Receptor (IL6R), IL6R (gene 3570)
The experiment is described as follows: LTEA_HepaRG_IL6R: Life Technologies and Expression Analysis (LTEA) Assay for Interleukin 6 Receptor (IL6R) using HepaRG (AID 2283510).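 For AC50: TaqMan qRT-PCR signal normalized to ACTB GAPDH and POLR2A housekeeping genes.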 In outline: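 Differentiated HepaRG cells, plated 48 h, then exposed in duplicate for 48 h in serum-free induction medium to 8 half-log concentrations (top 100 uM, 0.5% DMSO). IL6R mRNA measured by TaqMan qRT-PCR, normalized to ACTB/GAPDH/POLR2A; bidirectional fit vs DMSO.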

Read-out in experiment [13]: Keratin 19 (KRT19), KRT19 (gene 3880)
The experiment is described as follows: LTEA_HepaRG_KRT19: Life Technologies and Expression Analysis (LTEA) Assay for Keratin 19 (KRT19) using HepaRG (AID 2283512). In outline: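 Differentiated HepaRG cells in serum-free induction medium, exposed 48 h in duplicate to 8 half-log concentrations up to 100 uM in 0.5% DMSO. KRT19 mRNA by qRT-PCR, normalized to ACTB, GAPDH, POLR2A; bidirectional fit vs DMSO.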

Read-out in experiment [14]: JUN Transcription Factor, JUN (gene 3725)
The experiment is described as follows: LTEA_HepaRG_JUN: Life Technologies and Expression Analysis (LTEA) Assay for JUN Transcription Factor using HepaRG (AID 2283513). In outline:
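HepaRG cells, 48 h post-plating, exposed 48 h in serum-free induction medium to 8-point half-log series (top 100 uM, 0.5% DMSO), duplicate; mRNA by qRT-PCR (TaqMan, Fluidigm), normalized to ACTB/GAPDH/POLR2A; bidirectional fit vs DMSO.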

Read-out in experiment [15]: Lipase C (LIPC), LIPC (gene 3990)
The experiment can be described thus: LTEA_HepaRG_LIPC: Life Technologies and Expression Analysis (LTEA) Assay for Lipase C (LIPC) using HepaRG (AID 2283514). In outline:
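Differentiated human HepaRG cells in serum-free induction medium were exposed in duplicate for 48 h to eight concentrations (top 100 uM, half-log steps, 0.5% DMSO). LIPC mRNA was quantified by TaqMan qRT-PCR, normalized to ACTB, GAPDH and POLR2A, with bidirectional fitting versus DMSO.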

Read-out in experiment [16]: Lipoprotein lipase (LPL), LPL (gene 4023)
The experiment can be described thus: LTEA_HepaRG_LPL: Life Technologies and Expression Analysis (LTEA) Assay for Lipoprotein lipase (LPL) using HepaRG (AID 2283515). In outline: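 Differentiated human HepaRG cells in serum-free induction medium were exposed in duplicate for 48 h to eight half-log concentrations (top 100 uM) in 0.5% DMSO. LPL mRNA was quantified by TaqMan qRT-PCR, normalized to ACTB, GAPDH and POLR2A.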

Read-out in experiment [17]: MicroRNA 122 (MIR122), gene 406906
The experiment is described as follows: LTEA_HepaRG_MIR122: Life Technologies and Expression Analysis (LTEA) Assay for MicroRNA 122 (MIR122) using HepaRG (AID 2283516). Note: the transcript read is the microRNA miR-122. In outline:
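Differentiated human HepaRG cells in serum-free induction medium exposed 48 h to 8 half-log concentrations from 100 uM in 0.5% DMSO, duplicate. MIR122 quantified by Fluidigm TaqMan qRT-PCR, normalised to ACTB, GAPDH, POLR2A; fold change fitted bidirectionally versus DMSO.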

Read-out in experiment [18]: Potassium channel subfamily K member 1 (KCNK1), KCNK1 (gene 3775)
The experiment is described as follows: LTEA_HepaRG_KCNK1: Life Technologies and Expression Analysis (LTEA) Assay for Potassium channel subfamily K member 1 (KCNK1) using HepaRG (AID 2283511). In outline: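 Differentiated human HepaRG cells in serum-free induction medium were exposed in duplicate for 48 h to 8 half-log concentrations up to 100 uM in 0.5% DMSO. KCNK1 mRNA was measured by TaqMan qRT-PCR, normalized to ACTB, GAPDH and POLR2A, and fitted bidirectionally versus DMSO.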

The term AC50 denotes the midpoint of the concentration-response curve, whichever way the signal moves.

Activity calls are given as the source filed them. Rule for the calls: active = hit-call score of the fitted dose curve at least 0.9, where 1 is the maximum; inactive = score below 0.9.

Sequence of Hypoxia-inducible factor 1-alpha (Homo sapiens) (Q16665 whole entry, looked up): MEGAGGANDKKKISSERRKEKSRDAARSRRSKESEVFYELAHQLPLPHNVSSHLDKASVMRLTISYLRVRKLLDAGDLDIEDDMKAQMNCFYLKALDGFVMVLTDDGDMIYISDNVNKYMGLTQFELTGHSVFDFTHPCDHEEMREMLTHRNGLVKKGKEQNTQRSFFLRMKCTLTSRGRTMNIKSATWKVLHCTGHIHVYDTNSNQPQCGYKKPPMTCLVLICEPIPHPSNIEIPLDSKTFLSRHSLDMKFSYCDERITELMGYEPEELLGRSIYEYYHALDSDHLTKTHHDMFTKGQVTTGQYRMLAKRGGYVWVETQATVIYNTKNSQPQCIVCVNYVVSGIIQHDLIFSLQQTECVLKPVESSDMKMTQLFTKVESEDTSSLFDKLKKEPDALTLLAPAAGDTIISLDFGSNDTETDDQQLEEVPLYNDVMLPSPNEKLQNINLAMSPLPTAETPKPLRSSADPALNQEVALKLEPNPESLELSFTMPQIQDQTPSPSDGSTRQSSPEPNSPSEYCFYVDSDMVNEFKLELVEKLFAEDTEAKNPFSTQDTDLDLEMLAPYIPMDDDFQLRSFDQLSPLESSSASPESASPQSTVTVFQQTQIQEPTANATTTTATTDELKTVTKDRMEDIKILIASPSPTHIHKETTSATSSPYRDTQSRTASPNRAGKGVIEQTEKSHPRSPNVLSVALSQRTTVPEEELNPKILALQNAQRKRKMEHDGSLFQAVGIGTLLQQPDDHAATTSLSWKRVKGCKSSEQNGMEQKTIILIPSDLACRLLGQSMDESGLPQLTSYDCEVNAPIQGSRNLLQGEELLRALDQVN

`O=C1CCCCC1`: the compound was classed as inactive in experiment [1], in experiment [2], in [3], in [4], in experiment [5] and in experiment [6]. Moreover, the result (in experiment [7]; with HGF (gene 3082); in [8]; in experiment [9]; in experiment [10]; in experiment [11]) was inactive. Besides, the compound was called inactive in experiment [12], in experiment [13], in experiment [14], in experiment [15], in experiment [16] and in experiment [17].

Consider `O=C(N[C@@H](c1ccccc1)[C@@H]1CCCCN1)c1cccc(C(F)(F)F)c1Cl`, for which the AC50 in [1] is 76.6 µM (active); in [3] it was 82.8 µM (active); in experiment [5], 50 µM (active); in experiment [7], 69.4 µM (active); in [8] it was 17.9 µM (active); in experiment [9], 61.9 µM (active). Further, the AC50 is 25.3 µM (active) in experiment [10]; 85 µM (active) in [11]; 50 µM (active) in [12]; 12.6 µM (active) in [13]; 65 µM (active) in experiment [14]; 84.7 µM (active) in experiment [16]. Also, the call (in [2]; in experiment [6]; with HGF (gene 3082); in experiment [15]; in experiment [17]) was inactive.

Consider `O=C1NC(=O)C(c2ccccc2)(c2ccccc2)N1`, for which, in experiment [1], the AC50 was 9.92 µM (active). Moreover, the result (in experiment [2]; in experiment [3]; in [5]; in experiment [7]; with HGF (gene 3082); in experiment [8]) was inactive. The result in experiment [9], in [10], in experiment [11], in experiment [12], in experiment [13] and in experiment [14] was inactive. Further, the compound was called inactive in experiment [15], in [16] and in experiment [17].

As to `CC(C)NCC(O)c1ccc(O)c(O)c1` (stereo not drawn), the AC50 is 0.222 µM (active) in experiment [1]; 0.116 µM (active) in experiment [5]; 0.173 µM (active) in experiment [7]; 0.166 µM (active) with HGF (gene 3082); 9.92 µM (active) in experiment [12]; 0.149 µM (active) in [13]. For the same compound, the values for the AC50 in experiment [15] and in experiment [16] were 0.227 µM (active) and 0.319 µM (active), respectively. The compound was called inactive in experiment [2], in experiment [3], in experiment [8], in experiment [9], in experiment [10] and in [11]. Besides, the result in experiment [18], in experiment [14] and in experiment [17] was inactive.
